Unmarked numbers belong to inactive results. For part of these data: Entries with a potency or affinity are not part of this list. Calls of active or inactive are those of the source. Unless noted, the rule behind the calls is not given here.

A short description of assay [1]: antimalarial activity against Dd2 strain (AID 2302;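 active = growth inhibition above 50% at the single 2 µM test dose, taken to imply half-maximal potency below 2 µM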;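 note: 0% = DMSO untreated growth and 100% = chloroquine plus artemisinin killed control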). The settings on record: P. falciparum Dd2 in RBCs, LDH growth readout, 72 h; at 2 µM; stronger effect = higher value.
Assay [2] can be described thus: human hepatoma cell viability loss – ATP luminescence, cytotoxicity control for P. falciparum antimalarial project, primary screen (AID 2303;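 active = inhibition above 50%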;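 note: 0% = DMSO wells and 100% = digitonin-killed cells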). As to conditions: HepG2 viability, 24-48 h, at 10 µM, stronger effect = higher value.
Assay [3] addresses L-lactate dehydrogenase (Plasmodium falciparum (isolate CDC / Honduras)) (UniProt Q27743). Description: PfLDH activity inhibition – cell lysate, 3D7 strain, counter-screen for P. falciparum growth inhibition project (AID 2304).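 Note: 0% = vehicle and 100% = reference inhibitor.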 The settings on record: P. falciparum 3D7 crude extract, LDH APAD/NBT absorbance; at 2 µM; stronger effect = higher value. For orientation: Counterscreens check selectivity or assay interference.

The nature of assay [4]: inhibition of 3D7 malaria parasite growth – strain 3D7 (AID 2306).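 Note: 0% = DMSO wells and 100% = chloroquine plus artemisinin control wells.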 As to conditions: P. falciparum 3D7 erythrocytic growth, LDH absorbance, 72 h; at 2 µM; stronger effect = higher value.
Assay [5] deals with Calcium-dependent protein kinase 1 (Plasmodium falciparum (isolate 3D7)) (UniProt P62344). Description: PfCDPK1 kinase inhibitors, biochemical, TCAMS library (AID 1159585; cut-off not given, nearly all actives have IC50 up to about 0.98 µM;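 note: inhibitors leave more ATP so luminescence rises with inhibition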). As to conditions: recombinant PfCDPK1, Kinase-Glo ATP depletion luminescence.
Calcium-dependent protein kinase 1 (Plasmodium falciparum (isolate 3D7)), sequence (P62344 whole entry, looked up): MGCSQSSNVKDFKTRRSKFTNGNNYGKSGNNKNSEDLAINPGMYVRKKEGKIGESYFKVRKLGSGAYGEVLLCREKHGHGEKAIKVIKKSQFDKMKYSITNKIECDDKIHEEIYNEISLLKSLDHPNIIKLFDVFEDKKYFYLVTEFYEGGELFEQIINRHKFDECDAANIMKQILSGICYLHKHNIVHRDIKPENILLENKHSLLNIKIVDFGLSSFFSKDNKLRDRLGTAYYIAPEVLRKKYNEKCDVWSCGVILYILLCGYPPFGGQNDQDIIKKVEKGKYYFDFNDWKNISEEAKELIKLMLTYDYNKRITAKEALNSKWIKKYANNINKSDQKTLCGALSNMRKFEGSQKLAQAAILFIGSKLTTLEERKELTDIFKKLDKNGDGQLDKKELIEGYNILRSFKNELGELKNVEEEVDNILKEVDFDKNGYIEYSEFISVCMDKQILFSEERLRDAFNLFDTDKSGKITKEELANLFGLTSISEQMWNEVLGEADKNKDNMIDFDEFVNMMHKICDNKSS
In assay [6] the target is Plasmodium falciparum protein kinase 6 (PK6, PF3D7_1337100) (UniProt Q8IDW1). Description: PfPK6 kinase inhibitors, biochemical, TCAMS library (AID 1159586). The settings on record: recombinant PfPK6, Kinase-Glo ATP depletion luminescence. A general note: Kinase-Glo measures the ATP left after a reaction by luminescence.
Plasmodium falciparum protein kinase 6 (PK6, PF3D7_1337100), sequence (Q8IDW1 1-305): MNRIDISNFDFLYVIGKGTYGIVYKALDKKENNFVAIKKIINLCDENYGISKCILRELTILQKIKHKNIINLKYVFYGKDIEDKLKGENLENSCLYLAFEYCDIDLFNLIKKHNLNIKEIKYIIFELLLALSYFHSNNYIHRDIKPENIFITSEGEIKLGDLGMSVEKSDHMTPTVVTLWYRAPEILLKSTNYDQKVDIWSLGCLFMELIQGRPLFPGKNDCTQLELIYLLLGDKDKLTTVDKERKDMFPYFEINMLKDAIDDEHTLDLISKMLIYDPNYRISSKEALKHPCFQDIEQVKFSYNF
Assay [7] addresses Protein kinase 7 (PK7), Plasmodium falciparum 3D7 (PF3D7_0213400) (UniProt Q7YTF7). Description: inhibition of Plasmodium PK7 catalytic activity – biochemical, TCAMS antimalarial set, Kinase-Glo luminescence (AID 1159587). The settings on record: recombinant PfPK7, Kinase-Glo ATP depletion luminescence.
For assay [8], the target named is Calcium-dependent protein kinase 4 (Plasmodium falciparum (isolate 3D7)) (UniProt Q8IBS5). Description: PfCDPK4 kinase inhibitors, biochemical, TCAMS library (AID 1159588; cut-off not given, nearly all actives have IC50 up to about 0.91 µM). The settings on record: recombinant PfCDPK4, Kinase-Glo ATP depletion luminescence.
Calcium-dependent protein kinase 4 (Plasmodium falciparum (isolate 3D7)), sequence (Q8IBS5 whole entry, looked up): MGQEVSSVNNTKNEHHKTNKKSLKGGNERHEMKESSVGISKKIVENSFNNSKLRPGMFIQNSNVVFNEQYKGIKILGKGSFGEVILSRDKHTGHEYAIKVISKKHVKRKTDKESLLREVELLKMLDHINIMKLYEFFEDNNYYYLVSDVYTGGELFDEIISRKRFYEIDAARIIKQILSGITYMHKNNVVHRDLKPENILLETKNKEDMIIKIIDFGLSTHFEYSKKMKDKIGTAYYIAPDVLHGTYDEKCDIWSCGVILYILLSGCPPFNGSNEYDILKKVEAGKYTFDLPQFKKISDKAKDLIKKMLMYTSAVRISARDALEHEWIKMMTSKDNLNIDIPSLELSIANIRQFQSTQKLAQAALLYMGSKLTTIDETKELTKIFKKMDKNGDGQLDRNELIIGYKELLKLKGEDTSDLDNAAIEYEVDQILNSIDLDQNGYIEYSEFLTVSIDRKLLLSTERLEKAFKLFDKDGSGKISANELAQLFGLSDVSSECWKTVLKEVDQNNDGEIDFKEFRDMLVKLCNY

L-lactate dehydrogenase (Plasmodium falciparum (isolate CDC / Honduras)), sequence (Q27743 whole entry, looked up): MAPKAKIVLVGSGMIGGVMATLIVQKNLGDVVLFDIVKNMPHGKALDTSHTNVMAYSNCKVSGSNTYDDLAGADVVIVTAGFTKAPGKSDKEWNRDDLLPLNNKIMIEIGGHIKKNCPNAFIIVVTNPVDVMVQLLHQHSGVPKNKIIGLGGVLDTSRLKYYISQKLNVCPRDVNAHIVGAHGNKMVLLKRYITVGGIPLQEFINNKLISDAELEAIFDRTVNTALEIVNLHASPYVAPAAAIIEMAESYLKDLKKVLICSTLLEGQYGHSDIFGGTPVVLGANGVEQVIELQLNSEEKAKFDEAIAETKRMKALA
Protein kinase 7 (PK7), Plasmodium falciparum 3D7 (PF3D7_0213400), sequence (Q7YTF7 1-343): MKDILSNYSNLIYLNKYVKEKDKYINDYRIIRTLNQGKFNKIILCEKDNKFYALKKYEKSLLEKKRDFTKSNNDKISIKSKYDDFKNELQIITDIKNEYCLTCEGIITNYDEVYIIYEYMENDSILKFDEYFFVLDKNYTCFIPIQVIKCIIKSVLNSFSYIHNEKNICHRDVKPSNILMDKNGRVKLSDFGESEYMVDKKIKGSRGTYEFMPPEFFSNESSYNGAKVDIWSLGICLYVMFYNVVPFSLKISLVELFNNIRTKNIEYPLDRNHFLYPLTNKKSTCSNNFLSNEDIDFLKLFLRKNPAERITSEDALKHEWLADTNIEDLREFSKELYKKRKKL

Consider `COc1ccc(-c2ccc(Nc3cccc(S(=O)(=O)CCN4CCC(CCN(C)C)CC4)c3)nc2)cn1`, for which the growth inhibition in assay [1] was 9%; in assay [4], 100% (active). Also, the inhibition in assay [2] is 44%; in assay [3], 3%. The outcome in assay [5], in assay [6], in assay [7] and in assay [8] was inactive.
In the case of `Cc1cc(N2CCCC2)nc(Nc2ccc(NC(=O)C(C)Oc3ccccc3)cc2)n1` (stereo not drawn), the growth inhibition in assay [1] was 58% (active); in assay [4] it was 101% (active). Further, the inhibition in assay [2] is 42%; in assay [3], -1%. In addition, the outcome in assay [5], in assay [6], in assay [7] and in assay [8] was inactive.
Regarding `CCOC(=O)[C@H](Cc1cc([N+](=O)[O-])c(Oc2ccc(OC)c(Cc3ccc(OC)c(C(C)C)c3)c2)c([N+](=O)[O-])c1)NC(=O)C(F)(F)F`, the growth inhibition was -3% in assay [1] and 94% (active) in assay [4]. For the same molecule, the values for the inhibition in assay [2] and in assay [3] were 5% and -3%, respectively. Moreover, the outcome in assay [5], in assay [6], in assay [7] and in assay [8] was inactive.
In the case of `Cc1cccc(-n2c(=O)c3c4c(sc3n3c(SCCC(C)C)nnc23)CCCC4)c1`, the growth inhibition in assay [1] was 8%; in assay [4], 90% (active). Besides, the results for the inhibition in assay [2] and in assay [3] were -2% and -4%, respectively. Moreover, the outcome in assay [5], in assay [6], in assay [7] and in assay [8] was inactive.
On to `c1ccc2c(c1)CN(Cc1cc3ccccc3[nH]1)CC1(CCN(Cc3c[nH]c4cnccc34)CC1)O2`, for which the values for the growth inhibition in assay [1] and in assay [4] were 62% (active) and 101% (active), respectively. Also, the results for the inhibition in assay [2] and in assay [3] were 27% and -3%, respectively. For the same molecule, the result in assay [5], in assay [6], in assay [7] and in assay [8] was inactive.
With `CCN(CC)CCN(Cc1ccc(-c2ccc(C(F)(F)F)cc2)cc1)C(=O)Cn1c(CCc2cc(F)cc(F)c2)nc(=O)c2ccccc21`, the growth inhibition in assay [1] was 80% (active); in assay [4], 91% (active). For the same molecule, the inhibition in assay [2] is 30%; in assay [3], 2%. The result in assay [5], in assay [6], in assay [7] and in assay [8] was inactive.
`Cc1ccc(Nc2nc(N)c3ccccc3n2)cc1`: the growth inhibition was 12% in assay [1] and 94% (active) in assay [4]. Moreover, the figures for the inhibition in assay [2] and in assay [3] were 9% and 8%, respectively. Further, the outcome in assay [5], in assay [6], in assay [7] and in assay [8] was inactive.
Turning to `O=C(Nc1ccc(F)c(Cl)c1)c1cc([N+](=O)[O-])cc2cn[nH]c12`, the growth inhibition was 67% (active) in assay [1] and 100% (active) in assay [4]. The values for the inhibition in assay [2] and in assay [3] were 32% and -4%, respectively. Moreover, the result in assay [5], in assay [6], in assay [7] and in assay [8] was inactive.
Consider `CCCCCCNC(=O)C1Cc2c([nH]c3ccc(C)cc23)C2(CCN(CCc3ccccc3)CC2)N1` (stereo not drawn), for which the growth inhibition was 24% in assay [1] and 85% (active) in assay [4]. In addition, the inhibition in assay [2] was 31%; in assay [3] it was 4%. For the same molecule, the outcome in assay [5], in assay [6], in assay [7] and in assay [8] was inactive.
As to `COc1c(C2CCN(CCCCNC(=O)c3ccc(-c4ccc(Cl)cc4)c(OCC(N)=O)c3)CC2)ccc2c1CCCC2`, the growth inhibition was 11% in assay [1] and 97% (active) in assay [4]. The inhibition in assay [2] was 43%; in assay [3], 3%. Also, the outcome in assay [5], in assay [6], in assay [7] and in assay [8] was inactive.
In the case of `CC(=O)Nc1nc(C(=O)Nc2cccc(-c3cccc(-c4nc5ccc(F)cc5[nH]4)c3)c2)cs1`, the growth inhibition in assay [1] was 100% (active); in assay [4], 101% (active). Moreover, the results for the inhibition in assay [2] and in assay [3] were 39% and -2%, respectively. Also, the result in assay [5], in assay [6], in assay [7] and in assay [8] was inactive.
In the case of `O=C(/C=C/c1ccc(Cl)c(Cl)c1)NCCCCCN1CCC(NC(=O)NC2CCCC2)CC1`, the values for the growth inhibition in assay [1] and in assay [4] were 31% and 99% (active), respectively. Further, the values for the inhibition in assay [2] and in assay [3] were 21% and -1%, respectively. The result in assay [5], in assay [6], in assay [7] and in assay [8] was inactive.
For `COc1ccc(Nc2nccc(N3CCC(NS(=O)(=O)c4ccc(NC(C)=O)cc4)C3)n2)cc1` (stereo not drawn), the growth inhibition in assay [1] was 16%; in assay [4], 100% (active). In addition, the inhibition is 3% in assay [2] and -2% in assay [3]. Also, the result in assay [5], in assay [6], in assay [7] and in assay [8] was inactive.
As for `CCCNCc1ccc(-c2ccc(CN(CCOC)C(=O)COc3ccccc3Cl)cc2)nc1`, the growth inhibition in assay [1] was 29%; in assay [4], 96% (active). The inhibition in assay [2] was -1%; in assay [3], -2%. Moreover, the result in assay [5], in assay [6], in assay [7] and in assay [8] was inactive.
Turning to `Nc1cccc(CNCc2cccc(-c3ccc(-c4nc5ccccc5[nH]4)cc3)c2)c1`, the values for the growth inhibition in assay [1] and in assay [4] were 92% (active) and 101% (active), respectively. Further, the inhibition in assay [2] is -1%; in assay [3] it was -2%. In addition, the outcome in assay [5], in assay [6], in assay [7] and in assay [8] was inactive.
On to `CC(=O)CSC(C=Cc1ccc(N(C)C)cc1)=Nc1ccccc1`, for which the growth inhibition was 42% in assay [1] and 81% (active) in assay [4]. Besides, the results for the inhibition in assay [2] and in assay [3] were 38% and -4%, respectively. Further, the outcome in assay [5], in assay [6], in assay [7] and in assay [8] was inactive.
As to `COc1cc2nc(N3CCN(c4nc(N)c5cc(OC)c(OC)cc5n4)CC3)nc(N)c2cc1OC`, the growth inhibition is 99% (active) in assay [1] and 101% (active) in assay [4]. Also, the inhibition in assay [2] is 13%; in assay [3], -4%. The result in assay [5], in assay [6], in assay [7] and in assay [8] was inactive.
With `Cc1cccc2[nH]c(-c3ccc(-c4ccc(CNCc5cnn(-c6ccccc6)n5)cc4)s3)nc12`, the growth inhibition in assay [1] is 48%; in assay [4], 97% (active). The inhibition was 16% in assay [2] and -3% in assay [3]. Moreover, the result in assay [5], in assay [6], in assay [7] and in assay [8] was inactive.
`O=C(Nc1cccc(-c2ccc(-c3nc4ccc(C(F)(F)F)cc4[nH]3)cc2)c1)c1cccnc1`: the growth inhibition in assay [1] is 97% (active); in assay [4], 101% (active). Also, the inhibition was 73% (active) in assay [2] and -9% in assay [3]. Further, the result in assay [5], in assay [6], in assay [7] and in assay [8] was inactive.
With `CCN(CC)CCN(Cc1ccc(-c2ccc(C(F)(F)F)cc2)cc1)C(=O)Cn1c(CCc2cccc(F)c2F)nc(=O)c2ccc(C)cc21`, the growth inhibition in assay [1] was 58% (active); in assay [4] it was 99% (active). Further, the inhibition in assay [2] was 39%; in assay [3] it was -2%. The outcome in assay [5], in assay [6], in assay [7] and in assay [8] was inactive.
As to `O=C(/C=C/c1ccc(Cl)c(Cl)c1)NCCCCCN1CCC(NC(=O)c2ccc(F)c(F)c2)CC1`, the figures for the growth inhibition in assay [1] and in assay [4] were 20% and 99% (active), respectively. Further, the inhibition in assay [2] was 36%; in assay [3] it was -3%. For the same molecule, the outcome in assay [5], in assay [6], in assay [7] and in assay [8] was inactive.

The term inhibition denotes the drop in the measured response relative to a control, in per cent.

The record behind these values is PubChem BioAssay.
